Laboratory results taken from PubChem BioAssay (EPA / NIEHS).
Where “and” joins values, the source holds several entries; their conditions need not be identical. Equal values may be shown once. A structure can be active in one record and inactive in another. Calls of active or inactive are those of the source. Rule for the calls: active = hit-call score of the fitted dose curve at least 0.9, where 1 is the maximum; inactive = score below 0.9.

Columns and labels:
[1] = BSK_hDFCGF_Proliferation: Cell Proliferation Assessment in the BioMAP Diversity Plus: hDFCGF Assay (AID 2283059); conditions: primary human foreskin fibroblasts;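 note: curves fitted for both rise and fall of signal versus DMSO baseline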
In short: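 This proliferation readout used SRB total-protein staining of human foreskin fibroblasts […], normalized to DMSO with bidirectional curve fitting.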

[2] = read-out: Macrophage colony-stimulating factor (MCSF), CSF1 (gene 1435); assay: BSK_hDFCGF_MCSF: BioMAP Diversity Plus: hDFCGF Assay for Macrophage colony-stimulating factor (MCSF) Biomarker Activity (AID 2283060); conditions: primary human foreskin fibroblasts; actives raise or lower the signal
In short: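 fibroblasts (human foreskin, primary), 24 h post-dose; M-CSF by ELISA; bidirectional fit, DMSO = baseline.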

[3] = BSK_hDFCGF_SRB: Viability Assessment in the BioMAP Diversity Plus: hDFCGF Assay (AID 2283061); conditions: primary human foreskin fibroblasts;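 note: cells exposed to compound for 24 h before the read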
In short: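 SRB-based viability read on primary human skin fibroblasts at 24 h: TCA fixation, 0.1% dye, 560 nm. Gain or loss of signal is fitted against the DMSO negative control.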

[4] = read-out: TIMP metallopeptidase inhibitor 1 (TIMP1), TIMP1 (gene 7076); assay: BSK_hDFCGF_TIMP1: BioMAP Diversity Plus: hDFCGF Assay for TIMP metallopeptidase inhibitor 1 (TIMP1) Biomarker Activity (AID 2283062); conditions: primary human foreskin fibroblasts; actives raise or lower the signal
In short: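 Bidirectional curve fitting against DMSO baseline yielded this endpoint, based on ELISA detection of TIMP-1 in primary human foreskin fibroblasts exposed to compound for 24 h.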

[5] = read-out: Monokine induced gamma interferon (MIG), CXCL9 (gene 4283); assay: BSK_hDFCGF_MIG: BioMAP Diversity Plus: hDFCGF Assay for Monokine induced gamma interferon (MIG) Biomarker Activity (AID 2283063); conditions: primary human foreskin fibroblasts; actives raise or lower the signal
In short: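 Endpoint derived by bidirectional fitting relative to DMSO; MIG quantified via ELISA in primary human foreskin fibroblasts harvested 24 h after dosing.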

[6] = read-out: Matrix Metallopeptidase 1 (MMP1), MMP1 (gene 4312); assay: BSK_hDFCGF_MMP1: BioMAP Diversity Plus: hDFCGF Assay for Matrix Metallopeptidase 1 (MMP1) Biomarker Activity (AID 2283064); conditions: primary human foreskin fibroblasts; actives raise or lower the signal
In short: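 Primary human foreskin fibroblasts exposed to chemicals for 24 h; MMP1 measured by ELISA. Cytotoxicity tracked by SRB staining in parallel cultures; bidirectional fit relative to DMSO.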

[7] = read-out: Vascular cell adhesion molecule 1 (VCAM1), VCAM1 (gene 7412); assay: BSK_hDFCGF_VCAM1: BioMAP Diversity Plus: hDFCGF Assay for Vascular cell adhesion molecule 1 (VCAM1) Biomarker Activity (AID 2283065); conditions: primary human foreskin fibroblasts; actives raise or lower the signal;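 for AC50: VCAM-1 protein level quantified by ELISA after 24 h chemical exposure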
In short: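 Measured after 24 h chemical treatment of primary human skin fibroblasts, VCAM-1 was detected by ELISA and concentration-response analysed in both directions versus DMSO vehicle.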

[8] = read-out: Plasminogen activator inhibitor-1 (PAI1), SERPINE1 (gene 5054); assay: BSK_hDFCGF_PAI1: BioMAP Diversity Plus: hDFCGF Assay for Plasminogen activator inhibitor-1 (PAI1) Biomarker Activity (AID 2283066); conditions: primary human foreskin fibroblasts; actives raise or lower the signal
In short: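 Human foreskin fibroblasts in the hDFCGF system were dosed with compound for 24 h; PAI-1 was quantified by ELISA. Bidirectional curve fitting used DMSO as negative control and baseline.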

[9] = read-out: Intercellular Adhesion Molecule 1 (ICAM1), ICAM1 (gene 3383); assay: BSK_KF3CT_ICAM1: BioMAP Diversity Plus: KF3CT Assay for Intercellular Adhesion Molecule 1 (ICAM1) Biomarker Activity (AID 2283067); conditions: primary human keratinocytes with fibroblasts; actives raise or lower the signal
In short: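 Bidirectional curve fitting against a DMSO baseline was applied to ICAM-1 ELISA signal from primary human skin co-cultures harvested 24 h after treatment, with SRB staining of parallel wells for overt cytotoxicity.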

[10] = read-out: Interferon-gamma inducible Protein 10 (IP10), CXCL10 (gene 3627); assay: BSK_KF3CT_IP10: BioMAP Diversity Plus: KF3CT Assay for Interferon-gamma inducible Protein 10 (IP10) Biomarker Activity (AID 2283068); conditions: primary human keratinocytes with fibroblasts; actives raise or lower the signal
In short: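 Signal is secreted/surface IP-10 by ELISA in a human primary skin co-culture of keratinocytes and foreskin fibroblasts, taken 24 h post-dosing; DMSO served as negative control.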

[11] = BSK_KF3CT_SRB: Viability Assessment in the BioMAP Diversity Plus: KF3CT Assay (AID 2283069); conditions: primary human keratinocytes with fibroblasts;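 note: total protein by sulforhodamine B staining as a cytotoxicity measure; read 24 h after compound addition; fitted for both signal gain and loss against DMSO baseline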
In short: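 Human keratinocyte and foreskin fibroblast co-culture exposed to chemical for 24 h. Total protein measured in parallel cultures by 0.1% sulforhodamine B staining after 10% TCA fixation, read at 560 nm; bidirectional fit relative to DMSO.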

[12] = read-out: Interleukin-1 alpha (IL1a), IL1A (gene 3552); assay: BSK_KF3CT_IL1a: BioMAP Diversity Plus: KF3CT Assay for Interleukin-1 alpha (IL1a) Biomarker Activity (AID 2283070); conditions: primary human keratinocytes with fibroblasts; actives raise or lower the signal
In short: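 Primary human keratinocyte plus foreskin fibroblast co-culture, dosed and measured at 24 h in 96-well plates. IL-1a level quantified by ELISA; bidirectional fit relative to DMSO.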

[13] = read-out: TIMP metallopeptidase inhibitor 2 (TIMP2), TIMP2 (gene 7077); assay: BSK_KF3CT_TIMP2: BioMAP Diversity Plus: KF3CT Assay for TIMP metallopeptidase inhibitor 2 (TIMP2) Biomarker Activity (AID 2283071); conditions: primary human keratinocytes with fibroblasts; actives raise or lower the signal
In short: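 Human primary keratinocyte/foreskin fibroblast co-culture dosed with chemical and sampled at 24 h. TIMP-2 levels quantified by ELISA; bidirectional fitting against DMSO negative control as baseline.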

[14] = read-out: C-C motif chemokine 2 (Homo sapiens) (UniProt P13500); assay: BSK_KF3CT_MCP1: BioMAP Diversity Plus: KF3CT Assay for Monocyte Chemoattractant Protein 1 (MCP1/CCL2) Biomarker Activity (AID 2283073); conditions: primary human keratinocytes with fibroblasts; actives raise or lower the signal
In short: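 Biomarker MCP-1 is measured by ELISA in primary human keratinocytes co-cultured with foreskin fibroblasts, 24 h after chemical treatment; DMSO serves as the negative control and activity baseline.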

[15] = read-out: Matrix Metallopeptidase 9 (MMP9), MMP9 (gene 4318); assay: BSK_KF3CT_MMP9: BioMAP Diversity Plus: KF3CT Assay for Matrix Metallopeptidase 9 (MMP9) Biomarker Activity (AID 2283074); conditions: primary human keratinocytes with fibroblasts; actives raise or lower the signal;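 for AC50: MMP9 protein level quantified by ELISA in the co-culture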
In short: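 Human keratinocyte and foreskin fibroblast co-culture exposed to chemicals for 24 h; MMP9 biomarker measured by ELISA, bidirectional fitting relative to DMSO; cytotoxicity tracked by SRB total protein staining in parallel cultures.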

CD40, CD40 (gene 958) = assay: BSK_LPS_CD40: BioMAP Diversity Plus: LPS Assay for CD40 Biomarker Activity (AID 2283076); conditions: primary human HUVEC with PBMC; actives raise or lower the signal
In short: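 Using a multiplexed primary human co-culture (umbilical vein endothelium plus PBMC), CD40 was read by ELISA 24 h after dosing, with cytotoxicity tracked by sulforhodamine B staining of parallel cultures and activity fitted bidirectionally versus DMSO.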

[16] = read-out: E-selectin (Homo sapiens) (UniProt P16581); assay: BSK_LPS_Eselectin: BioMAP Diversity Plus: LPS Assay for Eselectin Biomarker Activity (AID 2283077); conditions: primary human HUVEC with PBMC; actives raise or lower the signal
In short: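 Dose chemical onto LPS-driven HUVEC/PBMC co-culture; after 24 h, run ELISA for E-selectin; fit up- and down-going responses relative to DMSO control.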

[17] = read-out: Interleukin-8 (IL8), CXCL8 (gene 3576); assay: BSK_LPS_IL8: BioMAP Diversity Plus: LPS Assay for Interleukin-8 (IL8) Biomarker Activity (AID 2283078); conditions: primary human HUVEC with PBMC; actives raise or lower the signal
In short: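 In this LPS system, chemical-treated human umbilical vein endothelium/PBMC co-cultures were harvested at 24 h for IL-8 ELISA.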

[18] = read-out: Transforming growth factor beta 1 (TGFb1), TGFB1 (gene 7040); assay: BSK_KF3CT_TGFb1: BioMAP Diversity Plus: KF3CT Assay for Transforming growth factor beta 1 (TGFb1) Biomarker Activity (AID 2283072); conditions: primary human keratinocytes with fibroblasts; actives raise or lower the signal
In short: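 Human keratinocyte plus foreskin fibroblast primary co-culture, dosed with chemical for 24 h. TGF-b1 quantified by ELISA. Activity fitted bidirectionally against DMSO negative control as baseline.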

[19] = read-out: urokinase plasminogen activator (uPA), PLAU (gene 5328); assay: BSK_KF3CT_uPA: BioMAP Diversity Plus: KF3CT Assay for urokinase plasminogen activator (uPA) Biomarker Activity (AID 2283075); conditions: primary human keratinocytes with fibroblasts; actives raise or lower the signal
In short: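 Primary human keratinocyte/foreskin fibroblast co-culture exposed to chemical; uPA measured by ELISA at 24 h. Bidirectional fit versus DMSO, with parallel SRB total-protein staining for cytotoxicity.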

Measured: AC50

Chain of E-selectin (Homo sapiens) (P16581 whole entry, looked up): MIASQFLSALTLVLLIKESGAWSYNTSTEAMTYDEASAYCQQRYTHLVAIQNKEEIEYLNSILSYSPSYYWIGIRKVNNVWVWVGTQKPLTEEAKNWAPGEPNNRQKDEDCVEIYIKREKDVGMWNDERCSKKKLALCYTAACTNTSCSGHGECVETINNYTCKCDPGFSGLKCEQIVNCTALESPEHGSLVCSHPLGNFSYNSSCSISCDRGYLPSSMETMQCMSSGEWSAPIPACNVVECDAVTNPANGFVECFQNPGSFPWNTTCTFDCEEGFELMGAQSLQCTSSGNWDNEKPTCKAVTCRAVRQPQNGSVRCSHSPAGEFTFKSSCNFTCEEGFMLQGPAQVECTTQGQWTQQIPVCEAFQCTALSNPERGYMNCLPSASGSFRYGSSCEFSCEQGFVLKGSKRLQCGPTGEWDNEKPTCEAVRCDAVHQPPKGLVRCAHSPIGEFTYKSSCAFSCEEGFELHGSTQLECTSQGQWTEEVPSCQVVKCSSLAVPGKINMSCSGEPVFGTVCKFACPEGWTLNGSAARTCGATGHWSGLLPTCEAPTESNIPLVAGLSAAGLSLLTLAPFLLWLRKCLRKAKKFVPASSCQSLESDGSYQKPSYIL

CCCCCCCCOC(=O)c1ccccc1C(=O)OCCCCCCCC
not listed: [18] | [19]
inactive: all other assays above

ClC1=C(Cl)[C@]2(Cl)[C@@H]3[C@H]4C[C@H]([C@@H]5O[C@H]45)[C@@H]3[C@@]1(Cl)C2(Cl)Cl
active: [1] 6.6 µM
not listed: [8] | [18] | [19]
inactive: all other assays above

Cc1cc(-c2ccc(N)c(C)c2)ccc1N
not listed: CD40, CD40 (gene 958) | [19]
inactive: all other assays above

Oc1c(Cl)c(Cl)c(Cl)c(Cl)c1Cl
active: [1] 3.11 µM and 8.24 µM | [2] 6.44 µM | [3] 7.08 µM and 12.4 µM | [4] 13.7 µM | [5] 4.29 µM | [6] 33.1 µM | [7] 10.2 µM and 4.61 µM | [8] 10.2 µM and 9.72 µM | [9] 10.2 µM and 16.6 µM | [10] 12.9 µM and 20 µM | [11] 6.37 µM | [12] 20 µM | [13] 2.02 µM and 17.3 µM | [14] 10.8 µM | [15] 6.97 µM and 6.46 µM | CD40, CD40 (gene 958) 10.2 µM and 15.2 µM | [16] 27.1 µM | [17] 33.1 µM
inactive: [2] | [4] | [6] | [11] | [12] | [14] | [16] | [17]

C[C@]12CCC(=O)C=C1CC[C@@H]1[C@@H]2CC[C@]2(C)C(=O)CC[C@@H]12
active: [1] 13.2 µM
not listed: [18]
inactive: all other assays above

Cc1ccccc1CO[C@@H]1C[C@@]2(C(C)C)CC[C@]1(C)O2
not listed: [19]
inactive: all other assays above

O=C(NC(=O)c1cc(F)c(F)cc1Cl)Nc1cc(F)ccc1N1CCC(C(=O)O)CC1
inactive: all assays above

Clc1ccc(Cl)cc1
not listed: [19]
inactive: all other assays above

N#Cc1ccc(N(CC(N)=O)CC(F)(F)F)cc1C(F)(F)F
inactive: all assays above

C=CC(=O)NCNC(=O)C=C
not listed: [19]
inactive: all other assays above

COS(=O)(=O)OC
not listed: [18] | [19]
inactive: all other assays above
